# Experimental data taken from PubChem BioAssay (NCI).
# About 79,000 compounds went through this panel and 15% of them were active in at least one assay; those are over-represented in the sample as a whole. Unmarked numbers belong to inactive results. Calls of active or inactive are those of the source. No stated cut-off is given here; in the data, active means growth inhibition above about 70%; inactive means the rest.
# Tests used:
# [1] = NCI Yeast Anticancer Drug Screen. Data for the rad50 strain (AID 155);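 further: 0% = growth of vehicle-only cultures of the same strain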; settings: S. cerevisiae rad50 strain growth inhibition; at 50.0 µM; active compounds read high
# Method in brief: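 Compounds were tested on a yeast strain with an engineered DNA damage repair alteration; the reported value is growth inhibition normalised to vehicle treatment.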
# [2] = NCI Yeast Anticancer Drug Screen. Data for the mec2-1 strain (AID 157); settings: S. cerevisiae mec2-1 strain, at 50.0 µM, active compounds read high
# Method in brief: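 Cells of the genetically defined mec2-1 yeast strain are incubated with test compound. Inhibition of growth is calculated against vehicle-treated controls.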
# [3] = NCI Yeast Anticancer Drug Screen. Data for the sgs1 mgt1 strain (AID 161);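 further: 0% = growth of cultures given vehicle only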; settings: S. cerevisiae sgs1 mgt1 strain, at 50.0 µM, active compounds read high
# Method in brief: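 Test agents were incubated with a DNA-repair-mutant yeast strain. Growth was then read and compared against vehicle-treated controls.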
# [4] = NCI Yeast Anticancer Drug Screen. Data for the cln2 rad14 strain (AID 165);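 further: 0% = growth equal to vehicle treated cultures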; settings: S. cerevisiae cln2 rad14 strain, at 50.0 µM, active compounds read high
# Method in brief: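 The screen exposed genetically defined yeast (cln2 rad14) to test compounds and scored growth inhibition relative to vehicle-treated controls.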
# [5] = NCI Yeast Anticancer Drug Screen. Data for the bub3 strain (AID 167); settings: S. cerevisiae bub3 mutant strain, at 50.0 µM, active compounds read high
# Method in brief: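 Growth of a checkpoint-deficient yeast mutant is measured after compound exposure. Values represent inhibition relative to vehicle.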
# [6] = NCI Yeast Anticancer Drug Screen. Data for the mlh1 rad18 strain (AID 175); settings: S. cerevisiae mlh1 rad18 strain growth inhibition; at 50.0 µM; active compounds read high
# Method in brief: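 Compound-treated yeast growth, normalised to vehicle controls. Strain bears defined DNA repair mutations.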
Structure (SMILES),growth inhibition [1],growth inhibition [2],growth inhibition [3],growth inhibition [4],growth inhibition [5],growth inhibition [6]
O=C(O)C1CCCN1/N=C/c1cccc([N+](=O)[O-])c1 (stereo unspecified),-11.1%,-1.3%,9.1%,-5.4%,24.6%,-11.3%
C1=C(c2ccccc2)C(c2ccccc2)=C(c2ccccc2)C(c2ccccc2)C(c2ccccc2)=N1 (stereo unspecified),2.75%,10.2%,-2.95%,21.4%,-2.5%,8.55%
CN(C)c1ccc(/C=C(\NC(=O)c2ccccc2)C(=O)Nc2ccccc2C(=O)NCc2ccccc2)cc1,9.95%,11.7%,14.8%,12.3%,5.95%,30.7%
Clc1ccc2c(c1)C1Oc3ccc(Cl)cc3C(O2)O1,-5.5%,-24.5%,1%,-14.3%,-6.4%,-2.3%
Cc1ccc(C)c(NC(=O)CCC(=O)C(C#N)c2nc3ccccc3s2)c1 (stereo unspecified),25.9%,-3.3%,-5.15%,17.6%,3.7%,-5.7%
CC(=O)Oc1c(C)cc2c(c1C)C(C)CN2C(C)=O (stereo unspecified),3.95%,-33.8%,-24.6%,-18.9%,-22.4%,-10.6%
CNC(=O)n1c(N)nc(-c2ccccc2)c1-c1ccccc1,14.3%,4.55%,18.4%,1.7%,-22.1%,-46.9%
CN1CCC2c3c([nH]c4ccccc34)C(C)(C)OC2C1 (stereo unspecified),-11.9%,-35.9%,-33.6%,9.2%,-24.6%,6.65%
O=C(CCl)Nc1cc(C(F)(F)F)ccc1Cl,-0.15%,1.75%,18.1%,4.85%,23.9%,1.15%
COC(=O)/C(C)=C/C=C/C(OC)C(OC(N)=O)/C(C)=C/C(C)C(O)C(CC(C)CC1=C(OC)C(=O)C=C(N)C1=O)OC (stereo unspecified),5.85%,24.8%,17%,9.3%,2.85%,13.8%
Cc1cn(C2OC(CO)C(O)C(O)C2O)c(=O)[nH]c1=O (stereo unspecified),-1.4%,5.65%,-5.45%,-3.2%,15.2%,0.9%
O=C1CC(=O)N2C=CC=CC2N1 (stereo unspecified),-14.8%,-21.6%,-23.1%,-4.7%,-16.7%,-13.5%
CC(=O)c1cccc(NC(=O)OC2CCCC(C)C2)c1 (stereo unspecified),29.8%,60.7%,59.6%,19.4%,54%,43.1%
NS(=O)(=O)c1ccc(NC(=O)C2C(=O)N(c3ccc(S(N)(=O)=O)cc3)C(=O)/C2=N/O)cc1 (stereo unspecified),9.55%,0.25%,9.8%,-26.4%,2%,33.1%
Cc1ccc(S(=O)(=O)OCCNc2ccc([N+](=O)[O-])cc2[N+](=O)[O-])cc1,2%,6.8%,6.45%,11.8%,2.9%,7.85%
O=C=Nc1ccc([N+](=O)[O-])cc1,-0.9%,15.7%,1.2%,-20.6%,32.9%,-8.75%
O=c1nc(NCCc2c[nH]c3ccccc23)ccn1C1OC(CO)C(O)C1O (stereo unspecified),19.1%,4.5%,2.35%,15.1%,-1.45%,7.25%
COc1ccc(Cc2cc(N=NC(N)=O)c(C)cc2O)cc1,-7.35%,-5.65%,-2.55%,1.75%,3.5%,4.55%

Structure (SMILES),growth inhibition [1],growth inhibition [2],growth inhibition [3],growth inhibition [4],growth inhibition [5],growth inhibition [6]
O=C1NN(c2ccccc2)C(=O)C2C3c4ccccc4C(c4ccccc43)C12 (stereo unspecified),2.45%,-6.8%,0.7%,-3.3%,-2.4%,2.85%
NNC(=O)c1ccccc1Cl,-11.2%,-21.1%,-11.9%,0.4%,-3.8%,-25.9%
c1ccc(C(N2CCNCC2)N2CCNCC2)cc1,-2.05%,8%,10.1%,-3.6%,-9.3%,17%
CCN(CC)CCNc1ccc2ncn3c4ccc(OC)cc4c(=O)c1c23,4.35%,-1.9%,-34.9%,18.6%,20.9%,34.2%
CCC/C=C(/CC)COC(C)=O,3.15%,-19.1%,-6.6%,-7.25%,-5.35%,-3.85%
CC(=C/c1ccccc1)/C=C1/SC(=S)N(C=C2C(=O)NC(=O)NC2=O)C1=O,54.9%,54.1%,32.4%,50.2%,50.5%,43.2%
CC(C)CCOc1ccc(C(N)=S)c2ccccc12,80% (active),96.8% (active),96.4% (active),68.5%,84% (active),95.2% (active)
Nc1cc(N)cc([N+](=O)[O-])c1,-9.75%,-16.4%,-8%,-13.7%,8.8%,15.2%
Clc1cc(Cl)c(Cl)c(Cl)c1Cl,-4.1%,-9.95%,-0.15%,12.8%,-2.7%,13.9%
C=C1CCC2(C)CCC3(C)C(CCC4C5(C)CCC(OC(C)=O)C(C)(C)C5CCC43C)C2C1C (stereo unspecified),-4.05%,-5.9%,4.6%,1.45%,-5.15%,26.6%
O=C(O)C1CCCCC1C(=O)Nc1nc2ccccc2[nH]1 (stereo unspecified),-18.6%,-17.1%,-12.7%,-16.7%,-57.9%,-10.6%
COCCN(CCOC)C1C2=C(CCCC2)OS(=O)(=O)C1c1ccccc1 (stereo unspecified),26.9%,-4.75%,6.45%,12.9%,3.2%,0.05%
CCc1cccc2[nH]c3cc([N+](=O)[O-])ccc3c12,12%,-13.8%,2.5%,-22.8%,-0.4%,15.7%
CCCCCCCCCCCCCCCCCC(=O)OCC(COC(C)=O)OC(C)=O (stereo unspecified),-3.45%,-5.05%,-3.8%,-46.1%,-1.2%,4.8%
N#CC(c1ccccc1)N(CCc1ccccc1)C(=O)c1ccc(C(=O)N(CCc2ccccc2)C(C#N)c2ccccc2)cc1 (stereo unspecified),15.2%,26.9%,7.8%,13.8%,6.6%,-11.3%
CC([N+](=O)[O-])S(=O)(=O)c1ccccc1 (stereo unspecified),3.55%,-20.1%,-10.4%,-7.45%,-2.95%,5.5%
N#Cc1c2nc3ccccc3nc2n2ccc3ccccc3c12,-50%,-61%,-83.3%,-13.1%,-42.5%,-71.7%
CC(=O)Nc1nc2c(s1)CCc1ccccc1-2,49.4%,13.8%,12.8%,5.6%,10.1%,15.2%
